Measured values as given in PubChem BioAssay (NCI).
About 83,000 compounds went through this panel and 20% of them were active in at least one assay; those are over-represented in the sample as a whole.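 Interpretation: 100, growth as untreated; towards 0, rising growth inhibition; 0, no net growth; 0 to -100, cell death. Compounds scoring below 10 were considered active.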 A number with no mark means an inactive call. Calls of active or inactive are those of the source.

What was measured:
Assay in all cases: NCI-60 one-dose screen, 48 h (100 = growth as untreated, 0 = no growth, -100 = all killed)
Conditions in all cases: 10 µM unless noted
SR leukemia = tested on: SR leukemia
RPMI-8226 leukemia = tested on: RPMI-8226 leukemia
OVCAR-8 ovarian = tested on: OVCAR-8 ovarian
OVCAR-5 ovarian = tested on: OVCAR-5 ovarian
OVCAR-4 ovarian = tested on: OVCAR-4 ovarian
SK-OV-3 ovarian = tested on: SK-OV-3 ovarian
IGROV1 ovarian = tested on: IGROV1 ovarian
OVCAR-3 ovarian = tested on: OVCAR-3 ovarian
HS 578T breast = tested on: HS 578T breast
NCI/ADR-RES ovarian = tested on: NCI/ADR-RES ovarian
T-47D breast = tested on: T-47D breast
BT-549 breast = tested on: BT-549 breast
MDA-MB-435 melanoma = tested on: MDA-MB-435 melanoma
SW-620 colon = tested on: SW-620 colon
MCF7 breast = tested on: MCF7 breast
HCT-116 colon = tested on: HCT-116 colon
HCC-2998 colon = tested on: HCC-2998 colon
KM12 colon = tested on: KM12 colon

Structure (SMILES)	growth (SR leukemia)	growth (RPMI-8226 leukemia)	growth (OVCAR-8 ovarian) [%]	growth (OVCAR-5 ovarian)	growth (OVCAR-4 ovarian) [%]	growth (SK-OV-3 ovarian)	growth (IGROV1 ovarian) [%]	growth (OVCAR-3 ovarian)	growth (HS 578T breast)	growth (NCI/ADR-RES ovarian)	growth (T-47D breast) [%]	growth (BT-549 breast) [%]	growth (MDA-MB-435 melanoma)	growth (SW-620 colon)	growth (MCF7 breast) [%]	growth (HCT-116 colon)	growth (HCC-2998 colon)	growth (KM12 colon)
O=C(NNc1nc2cc(F)c(F)cc2n2c(CN3CC4CNCC4C3)ccc12)c1cnccn1 (stereo not drawn)	12%	20.4%	13.8	42.7%	22.8	13.3%	14.5	35.9%	72.7%	56.7%	20.8	28.7	25.3%	23.7%	10.9	14.8%	31.7%	15.4%
CCCCCc1ccc(S(=O)(=O)Nc2cccc(-c3csc(NCCN4CCN(C)CC4)n3)c2)cc1	-6.54% (active)	-21.4% (active)	94.2	94.1%	84.5	92.4%	79.9	68.1%	87%	85.7%	80.1	95.1	29.7%	2.57% (active)	15.5	4.07% (active)	-6.69% (active)	77.7%
COc1ccc(Oc2ccc(/C=N/NC(=O)CSc3nc4ccccc4c(=O)n3-c3ccc(Cl)cc3)cc2)cc1	72.8%	85.1%	85.7	81.2%	72.5	66.3%	48.7	-56.8% (active)	-4.46% (active)	51.1%	37.8	89.4	87.7%	44.4%	49.3	13.3%	83.3%	77.2%
COC(=O)C[Se]C(=O)Cc1c(C)n(C(=O)c2ccc(Cl)cc2)c2ccc(OC)cc12	16.4%	90.8%	41.4	15.4%	40.6	118%	16.8	44.7%	29.8%	9.78% (active)	83	102	39.6%	62.4%	28.2	4.82% (active)	58.3%	26.4%
COc1ccccc1-n1cc(C#N)c(N)c1C(=O)c1ccc(Br)cc1	40.3%	92.4%	90.7	94.4%	96.8	88.7%	67.8	73.3%	78.4%	42.6%	60	88.9	3.09% (active)	38.7%	33.5	58.8%	71%	39.3%
N#Cc1cn(Cc2ccc(Cl)cc2Cl)c(C(=O)c2ccc(Br)cc2)c1N	99.5%	111%	84.5	92%	100	90.4%	97.3	105%	90%	88.8%	87.8	108	95.6%	98.8%	87.2	101%	108%	99.3%
COc1cc(-c2nc(-c3ccccc3)[nH]c2-c2ccnc(NCCCNS(=O)(=O)c3cccc(F)c3)n2)ccc1Cl	32.2%	27.2%	31.7	88.1%	56.3	76.8%	40.6	40.7%	78%	31.9%	24.1	71	22.5%	71.3%	35.3	18.8%	55.5%	39.8%
O=C(CSc1nc2ccccc2c(=O)n1-c1ccccc1)Nc1ccc(-c2nc3ccc([N+](=O)[O-])cc3[nH]2)cc1	20.9%	67.2%	75.5	86.1%	88.6	106%	57.9	63.6%	77.1%	75.3%	89.1	80	80.1%	43.7%	40.6	67.4%	100%	91.7%
Cc1cc2nc(C(Cl)Cl)nc(-c3cccs3)n2n1	48.3%	-23.4% (active)	35	3.63% (active)	14.9	14.7%	43.2	-30.9% (active)	3.9% (active)	13.7%	30.6	74.1	26.3%	10.9%	12.1	12.2%	-54.4% (active)	-26.4% (active)
CCN1CCN(Cc2ccc(C(=O)Nc3ccc(C)c(Oc4ccc(-c5[nH]nc6ncnc(N)c56)cc4)c3)cc2C(F)(F)F)CC1	11.3%	65.8%	96.7	94.9%	87	99.8%	82.1	116%	64.9%	67.2%	100	109	82%	115%	70.6	67%	117%	21.2%
NC(=O)c1c(NC(=O)c2ccc(F)cc2F)sc2c1CCC(=O)C2	35.8%	9.53% (active)	44	24.5%	27	103%	50.5	14.8%	43.9%	32.7%	32.9	42.2	74.1%	19.1%	51.8	11.3%	89.5%	17.2%
Nc1ncc(-c2ccc3ncnc(Nc4cccc(Cl)c4F)c3c2)cn1	66.3%	47.6%	64.3	47.8%	69.5	0% (active)	11.4	57.2%	35%	59.3%	23.8	61.3	80.4%	91.1%	38.2	96.4%	56.5%	89.6%
O=S(=O)(NCCNc1nccc(-n2cnc3ccccc32)n1)c1ccc(C(F)(F)F)cc1	35.5%	44.9%	63.5	86.2%	28.4	62.2%	66.4	72.9%	42.9%	55.9%	22.3	53.1	64.4%	83.5%	34.9	40.1%	80.5%	58.7%
CC(C)c1ccc(NCc2cn(-c3ccc(C(=O)O)cc3)nc2-c2cc(C(F)(F)F)cc(C(F)(F)F)c2)cc1	101%	65.7%	85	103%	96.2	90.5%	92.7	80.9%	68%	82.8%	71	102	91%	86.8%	75.3	84%	97%	82.5%
O=C(NCCn1ccnc1)c1ccc(-c2nc3ccc4[nH]ncc4c3c3c2CCCC3)cc1	2.67% (active)	77.6%	77.2	93.9%	66.3	63.1%	62.8	36.7%	2.42% (active)	102%	56	44.2	-1.93% (active)	57.4%	20.5	37%	81.6%	26%
COc1ccc(NC2=C(Cl)C(=O)c3nc(C)ccc3C2=O)cc1OC	0.922% (active)	47.3%	92.6	105%	71.4	91.8%	19.6	13.2%	119%	94.7%	14.9	126	-67.2% (active)	72.2%	59	55.8%	104%	98.2%
